The results in this text go back to PubChem BioAssay.

The nature of experiment [1]: growth inhibition of DIPG glioma cells, dose response, cell-based, SU-DIPG-XVII, MIPE5.0, CellTiter-Glo, qHTS (AID 1347060).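 Also: cells exposed to compound for 48 hours before viability readout.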 The settings on record: SU-DIPG-XVII viability, CellTiter-Glo ATP luminescence.
Experiment [2] is described as follows: growth inhibition of DIPG glioma cells, dose response, cell-based, SU-DIPG-XIII, MIPE5.0, CellTiter-Glo, qHTS (AID 1347064; cut-off not given, nearly all actives have AC50 up to about 23 µM;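 also: cells exposed to compound for 48 hours before the viability read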). The settings on record: SU-DIPG-XIII viability, CellTiter-Glo ATP luminescence. In general terms: Cellular ATP, detected with luciferase, serves as a proxy for viable cell number.
Experiment [3] can be described thus: viability loss in pontine glioma line – cell-based, SU-DIPG-XXV, MIPE5.0, CellTiter-Glo, qHTS, dose response (AID 1347065).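 Also: cells exposed to compound for 48 hours before ATP readout.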 The settings on record: CellTiter-Glo ATP luminescence.
The nature of experiment [4]: JHH-DIPG-1 glioma cell viability, MIPE5.0 library, CellTiter-Glo luminescence, qHTS (AID 1347067).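 Also: cells exposed to compound for 48 hours before readout.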 The settings on record: JHH-DIPG-1 glioma viability, CellTiter-Glo ATP luminescence.
Experiment [5] can be described thus: SU-DIPG-XXV glioma cell viability, MIPE5.0 library, qHTS (AID 1347068; cut-off not given, nearly all actives have IC50 up to about 30 µM;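 as to IC50: cells exposed to compound for 48 hours before viability readout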). In general terms: qHTS replaces the single test concentration by a dilution series.
Experiment [6] in a line: LFS_MB_P medulloblastoma growth inhibition, cell-based, chromothripsis tumors, cisplatin or BGB combos (AID 1671449; in the data active = inhibition above about 80%;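 also: cells exposed for 96 hours; 0% = vehicle DMSO and 100% = killing by high DMSO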). The settings on record: LFS_MB_P medulloblastoma cells.
Experiment [7] can be described thus: HDN33 neuroblastoma growth inhibition, cell-based, chromothripsis tumors, cisplatin or BGB combos (AID 1671450; in the data active = inhibition above about 80%;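 also: cells exposed to compound for four days; 0% = vehicle DMSO and 100% = cell killing by high DMSO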). The settings on record: HDN33 neuroblastoma cells, stronger effect = higher value.
Experiment [8] is described as follows: ICB984 medulloblastoma cell growth inhibition, synergistic combos for chromothripsis tumors, cisplatin or BGB combos (AID 1671451; call rule not given here;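 also: cells exposed for 96 hours before readout; 0% = vehicle DMSO and 100% = killing by high DMSO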). The settings on record: ICB984 medulloblastoma cells, drug combinations, stronger effect = higher value.
The nature of experiment [9]: LFS_MB_1R medulloblastoma cell growth inhibition, synergistic combos for chromothripsis tumors, cisplatin or BGB combos (AID 1671452; in the data active = inhibition above about 80%;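 also: cells exposed for 96 hours before readout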). The settings on record: LFS_MB_1R medulloblastoma cells, stronger effect = higher value.
Experiment [10] is described as follows: HTB85 osteosarcoma cell growth inhibition, synergistic combos for chromothripsis tumors, BGB or cisplatin IC20 combos (AID 1671453; in the data active = inhibition above about 80%;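 also: cells exposed for 96 hours before readout; 0% = vehicle DMSO and 100% = high DMSO killing control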). The settings on record: HTB85 osteosarcoma cells, drug combinations, stronger effect = higher value.
Experiment [11] can be described thus: CRL2098 osteosarcoma cell growth inhibition, synergistic combos for chromothripsis tumors, BGB or cisplatin IC20 combos (AID 1671454; in the data active = inhibition above about 80%;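 also: cells exposed for 96 h before readout; 0% = vehicle DMSO and 100% = killing by high DMSO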). The settings on record: CRL2098 osteosarcoma cells, drug combinations, stronger effect = higher value.
A short description of experiment [12]: HD-MB03 medulloblastoma cell growth inhibition, synergistic combos for chromothripsis tumors, BGB or cisplatin IC20 combos (AID 1671455; in the data active = inhibition above about 83%;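 also: 0% = vehicle DMSO and 100% = high DMSO as cytotoxic control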). The settings on record: HD-MB03 medulloblastoma cells, stronger effect = higher value.
The nature of experiment [13]: UWB1.289 ovarian carcinoma cell growth inhibition, synergistic combos for chromothripsis tumors, BGB or cisplatin combos (AID 1671456; in the data active = inhibition above about 80%;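 also: cells exposed to compound for four days; 0% = vehicle DMSO and 100% = killing by high DMSO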). The settings on record: UWB1.289 ovarian carcinoma cells, stronger effect = higher value.
Experiment [14] in a line: MDA-MB-436 breast carcinoma cell growth inhibition, synergistic combos for chromothripsis tumors, BGB or cisplatin combos (AID 1671458; call rule not given here;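 also: cells exposed for 96 hours; 0% = vehicle DMSO and 100% = killing by high DMSO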). The settings on record: MDA-MB-436 breast carcinoma growth inhibition, drug combinations, stronger effect = higher value.
The nature of experiment [15]: growth inhibition of BT084 medulloblastoma cells, cell-based, ICGC_MB145, cisplatin and BGB IC40 combos (AID 1671461; in the data active = inhibition above about 80%;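 also: cells exposed to drugs for 96 hours; 0% = vehicle DMSO and 100% = high DMSO full killing control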). The settings on record: drug combinations, stronger effect = higher value.
A short description of experiment [16]: growth inhibition of RCMB18 medulloblastoma cells, cell-based, cisplatin and BGB IC40 combos (AID 1671462; in the data active = inhibition above about 80%;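 also: cells exposed to compound for four days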). The settings on record: stronger effect = higher value.
The nature of experiment [17]: growth inhibition of CRL1545 osteosarcoma cells, cell-based, cisplatin and BGB IC20 combos (AID 1671464; in the data active = inhibition above about 80%;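 also: cells exposed to compound for 96 hours before readout; 0% = vehicle DMSO and 100% = high DMSO killing control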). The settings on record: stronger effect = higher value.
A short description of experiment [18]: sensitizers of A549 cells to miR-34 induction, primary screen, imaging, A549 dox-inducible miR-34, nuclei and caspase counts (AID 1347080;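 active = compounds whose cell count with miR-34 switched on is under 0.7 times the count with it off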). The settings on record: A549 miR-34 inducible, Hoechst nuclei count, 48 h.
Experiment [19] in a line: survival rescue of mitochondrial mutant cells in low glucose, primary screen, MELAS cybrids, Rieske KO mouse fibroblasts, CellTiter-Glo (AID 1508586;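 active = mean z-score across replicates of 1.96 or higher in either the MELAS or the Rieske mutant cell line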;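 also: z relative to plate mean and SD of compound and empty wells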).
Where [20] appears, read: measured here: combination with BGB IC40, at 0.05 µM.
Where [21] appears, read: measured here: with BGB IC20 combination, at 0.5 µM.
Where [22] appears, read: measured here: with cisplatin IC20 combination, at 0.5 µM.
[23] abbreviates: measured here: combination with cisplatin, at 0.5 µM.

Molecules are shown by their SMILES. Inconclusive results are not listed. The source made the active and inactive calls. Unless noted, the limit is not given here; nearly all actives have AC50 up to about 26 µM.

For orientation: AC50 means the midpoint of the concentration-response curve, whichever way the signal moves. A word on the inhibition: it is the change of the read-out against control, counted positive when it falls. A word on the IC50: it is the concentration needed to halve the response being measured.

On to `CC(=O)[C@]1(N)Cc2c(O)c3c(c(O)c2[C@@H](O[C@H]2C[C@H](O)[C@H](O)CO2)C1)C(=O)c1ccccc1C3=O`, for which the AC50 in experiment [1] was 16.6 µM (active); in experiment [2], 16.6 µM (active); in experiment [3], 20.9 µM (active); in experiment [4] it was 16.6 µM (active). Moreover, the molecule was classed as inactive in experiment [5]. Moreover, the inhibition in experiment [6] (at 0.5 µM, stronger effect = higher value) was -12.9% (inactive); in [6] (measured here: combination with BGB IC20, at 0.005 µM), -16.8%; in [6] (measured here: combination with BGB IC40, at 0.005 µM), -30.9%; in [6] (setting [20]), -51.9%; in experiment [6] (measured here: combination with cisplatin, at 0.5 µM, stronger effect = higher value), -19.4%; in experiment [6] (measured here: combination with cisplatin, at 5 µM, stronger effect = higher value), 104%. The inhibition in experiment [7] (BGB combo, at 5 µM) is 96.4%; in [7] (at 0.5 µM) it was -0.33% (inactive); in [7] (cisplatin combo, at 5 µM) it was 97.3%; in experiment [7] (setting [21]), 0.353%; in experiment [7] (setting [22]), -4.83%; in experiment [7] (single agent, at 5 µM), 98.2%. Further, the inhibition in [8] (BGB IC20 combo, at 0.005 µM) is 2.76%; in experiment [8] (BGB IC40 combo, at 0.005 µM), -3.55%; in experiment [8] (BGB IC40 combo, at 0.05 µM), 86.2%; in [8] (at 0.5 µM), -21.5% (inactive); in experiment [8] (cisplatin combo, at 0.05 µM), 85.8%; in experiment [8] (cisplatin combo, at 0.5 µM) it was -10.1%. For the same molecule, the inhibition in experiment [8] (cisplatin combo, at 5 µM) is -12.5%; in [8] (measured here: 5 uM single agent, at 5 µM) it was -13.2%; in experiment [9] (at 0.5 µM), -7.63% (inactive); in experiment [9] (setting [20]), -7.53%; in experiment [9] (setting [23]), -2.7%; in [9] (measured here: combination with cisplatin, at 5 µM) it was 81.1%. Also, the inhibition in [10] (at 0.5 µM) was -1.28% (inactive); in [10] (measured here: with BGB IC20, at 0.5 µM), 3.02%; in experiment [10] (measured here: with BGB IC20, at 5 µM), 79.1%; in experiment [10] (measured here: with cisplatin IC20, at 0.5 µM), -5.97%; in experiment [10] (measured here: with cisplatin IC20, at 5 µM), 82.6%; in experiment [10] (single agent, at 5 µM), 81.3%. Further, the inhibition in experiment [11] (at 0.5 µM) is -28.4% (inactive); in experiment [11] (measured here: combination with BGB at IC20, at 0.5 µM) it was -13.2%; in experiment [11] (measured here: combination with cisplatin at IC20, at 0.5 µM), -55.8%; in [12] (at 0.5 µM), -4.21% (inactive); in [12] (measured here: combo with BGB at IC20, at 0.5 µM) it was 5.01%; in [12] (measured here: combo with cisplatin at IC20, at 0.5 µM), -12.8%. Besides, the inhibition was 13.8% (inactive) in [13] (at 0.5 µM); -13.2% in experiment [13] (measured here: inhibition with BGB combination, at 0.05 µM); 8.23% in experiment [13] (measured here: inhibition with cisplatin combination, at 0.05 µM); -0.11% (inactive) in experiment [14] (at 0.5 µM); -3.77% in experiment [14] (measured here: BGB combination, at 0.5 µM); 73.9% in [14] (measured here: BGB combination, at 5 µM). The inhibition was -8.99% in experiment [14] (measured here: cisplatin combination, at 0.5 µM); 84% in experiment [14] (measured here: cisplatin combination, at 5 µM); 22.6% (inactive) in [15] (at 0.5 µM); -12.8% in experiment [15] (cisplatin combination, at 0.5 µM); 84.4% in experiment [15] (cisplatin combination, at 5 µM); -38.7% in [15] (measured here: BGB IC40 combination 0.05 uM, at 0.05 µM). In addition, the inhibition in experiment [15] (single agent, at 5 µM) was 86.5%; in [16] (at 0.5 µM) it was 9% (inactive); in experiment [16] (cisplatin combo, at 5 µM), 89.6%; in experiment [16] (measured here: BGB IC40 combination, at 0.05 µM), -27.7%; in experiment [16] (setting [23]) it was 31.1%; in experiment [16] (single agent, at 5 µM) it was 89.9%. In addition, the inhibition in [17] (at 0.5 µM) is 20% (inactive); in [17] (setting [21]), -1.69%; in experiment [17] (setting [22]), 29.7%; in experiment [17] (single agent, at 0.05 µM), 22.1%; in experiment [17] (single agent, at 5 µM) it was 90.1%.
For `CCCCNc1ncc2c(-c3ccc(F)cc3)nn(CC3CCC(N)CC3)c2n1` (stereo not given), the AC50 is 8.11 µM (active) in experiment [1], 8.11 µM (active) in [2], 5.12 µM (active) in [3] and 8.11 µM (active) in experiment [4]. Moreover, the half-maximal inhibitory concentration (IC50) in [5] was 7.23 µM (active).
For `COc1cc(F)c(F)c(Nc2ccc(I)cc2F)c1NS(=O)(=O)C1(C[C@H](O)CO)CC1`, the concentration at half-maximal activity (AC50) in experiment [1] is 0.417 µM (active); in [2] it was 0.235 µM (active); in experiment [3], 0.59 µM (active); in experiment [4], 0.209 µM (active). The IC50 in experiment [5] was 2.63 µM (active).
For `COc1cc(N2CCC(N(C)C)CC2)ccc1Nc1ncc(Cl)c(Nc2ccccc2P(C)(C)=O)n1`, the AC50 was 1.05 µM (active) in experiment [1], 0.934 µM (active) in [2], 0.417 µM (active) in experiment [3] and 1.66 µM (active) in experiment [4]. Moreover, the IC50 in experiment [5] was 1.86 µM (active). Also, the fold change was 1.01 (inactive) in [18] (stronger effect = lower value, cell number ratio, induced over uninduced) and 0.883 in experiment [18] (measured here: relative caspase fold change +Dox/-Dox). Besides, the cell count in experiment [18] (measured here: total cells with miR-34 induction, stronger effect = lower value) was found to be 1590; in experiment [18] (measured here: total cells without miR-34 induction), 1580. The z-score is 3.7 (active) in experiment [19] (MELAS cybrid survival, CellTiter-Glo 48 h, stronger effect = higher value) and -0.471 in experiment [19] (Rieske KO mouse fibroblast survival, CellTiter-Glo 72 h).
On to `COc1c(Nc2ncc(Cl)c(N[C@H]3[C@H](C(N)=O)[C@@H]4C=C[C@@H]3C4)n2)ccc2c1CCC(N1CCOCC1)CC2` (stereo not given in full), for which the half-maximal activity concentration (AC50) in experiment [1] is 4.17 µM (active); in experiment [2], 4.17 µM (active); in experiment [3], 2.95 µM (active); in experiment [4], 8.33 µM (active). For the same molecule, the half-maximal inhibitory concentration (IC50) in experiment [5] was 5.9 µM (active).
